The whole screen tested about 5,500 compounds, of which about 2,000 (36%) were called active. Roughly 18% stayed inconclusive and do not appear here. Rule as the data show it: active = normalized growth mostly below about 0.91 (no sharp cut-off); inconclusive = no clear call, values can overlap the other calls; inactive = mostly above about 0.92. This is one part of the list.
Assay: chemical genetic growth profiling, strain panel (AID 1159580);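 also: tested at 20 µM; growth read once vehicle control cultures reached saturation at 30 °C; 1 = growth at the plate median or of vehicle wells; lower values mean less growth of the strain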
Details: growth OD
[1] = S. cerevisiae deletion strains, locus YDR150W, strain NUM1, active compounds read low
[2] = S. cerevisiae deletion strains, locus YMR263W, strain SAP30, active compounds read low
[3] = S. cerevisiae deletion strains, locus YPL055C, strain LGE1, active compounds read low
[4] = S. cerevisiae deletion strains, locus YPL241C, strain CIN2, active compounds read low

Measured: normalized growth

NCC(O)C1CCCCCCC1 (configuration not stated)
inactive: S. cerevisiae deletion strains, locus YAL040C, strain CLN3, active compounds read low 1.01 | S. cerevisiae deletion strains, locus YCL061C, strain MRC1 (second series), active compounds read low 1.01 | [1] 0.995 | S. cerevisiae deletion strains, locus YDR363W, strain ESC2, active compounds read low 0.994 | S. cerevisiae deletion strains, locus YER002W, strain NOP16, active compounds read low 0.999 | [2] 0.999 | S. cerevisiae deletion strains, locus YNL175C, strain NOP13, active compounds read low 1.01 | S. cerevisiae deletion strains, locus YNL197C, strain WHI3, active compounds read low 1.01 | S. cerevisiae deletion strains, locus YNL224C, strain SQS1, active compounds read low 1 | S. cerevisiae deletion strains, locus YOR083W, strain WHI5 (second series), active compounds read low 1.04 | [3] 0.992 | [4] 1

COc1ccc(CN2C(=O)CSC2c2ccccn2)cc1 (configuration not stated)
inactive: S. cerevisiae deletion strains, locus YAL013W, strain DEP1, active compounds read low 1.01 | S. cerevisiae deletion strains, locus YBR229C, strain ROT2, active compounds read low 0.995 | S. cerevisiae deletion strains, locus YCL061C, strain MRC1, active compounds read low 0.977 | S. cerevisiae deletion strains, locus YDL101C, strain DUN1, active compounds read low 1.01 | S. cerevisiae deletion strains, locus YDL134C, strain PPH21, active compounds read low 1 | [1] 1.01 | S. cerevisiae deletion strains, locus YEL061C, strain CIN8, active compounds read low 1.01 | S. cerevisiae deletion strains, locus YGR078C, strain PAC10, active compounds read low 1.01 | S. cerevisiae deletion strains, locus YHR030C, strain SLT2, active compounds read low 0.998 | S. cerevisiae deletion strains, locus YHR087W, strain rtc3, active compounds read low 1.01 | S. cerevisiae deletion strains, locus YJL187C, strain SWE1, active compounds read low 0.989 | S. cerevisiae deletion strains, locus YJR043C, strain POL32, active compounds read low 0.995 | S. cerevisiae deletion strains, locus YJR075W, strain HOC1, active compounds read low 1.01 | S. cerevisiae deletion strains, locus YKL190W, strain CNB1, active compounds read low 1 | S. cerevisiae deletion strains, locus YLR039C, strain RIC1, active compounds read low 0.97 | S. cerevisiae deletion strains, locus YLR058C, strain SHM2 (second series), active compounds read low 0.991 | S. cerevisiae deletion strains, locus YLR085C, strain ARP6, active compounds read low 0.971 | S. cerevisiae deletion strains, locus YLR262C, strain YPT6, active compounds read low 0.953 | S. cerevisiae deletion strains, locus YML094W, strain GIM5, active compounds read low 1.02 | S. cerevisiae deletion strains, locus YMR219W, strain ESC1, active compounds read low 0.993 | [2] 0.993 | S. cerevisiae deletion strains, locus YNL153C, strain GIM3, active compounds read low 0.999 | S. cerevisiae deletion strains, locus YNL298W, strain CLA4 (second series), active compounds read low 0.994 | S. cerevisiae deletion strains, locus YNL322C, strain KRE1, active compounds read low 1 | S. cerevisiae deletion strains, locus YNR030W, strain Alg12, active compounds read low 1 | S. cerevisiae deletion strains, locus YOL006C, strain TOP1, active compounds read low 0.988 | [3] 1 | [4] 1.07 | S. cerevisiae deletion strains, locus YPR135W, strain CTF4, active compounds read low 0.985 | S. cerevisiae strains, strain wild type, active compounds read low 1

Source: PubChem BioAssay AID1159580 (chemical genetic matrix, 2015)
